Data as given in article PMC8384837, “Expanding the binding specificity for RNA recognition by a PUF domain”.
Where a chain is given by its changes, count along the chain named.

Columns and labels:
Experiment in all cases: yeast three-hybrid, YBZ-1, SC-Leu-His + 0.5 mM 3-AT, 4 days
Details in all cases: tags: N-Gal4 AD-HA kept; label: inside an RPR1-promoter hybrid RNA with tandem MS2 sites; ssRNA
PUM1 PUF domain R1-GRK = PUM1 PUF domain R1-GRK (Homo sapiens, UniProt Q14671 828-1176, S863G;Q867K)
Summary of the method: (§1)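 Sequencing with Illumina followed PCR amplification of the repeat regions from transformants grown four days on SC-Leu (input) or SC-Leu-His + 0.5 mM 3-AT (selection). The transformants were strain YBZ-1 with a LexA–MS2 coat fusion and a HIS3 reporter, carrying Pumilio-1 PUF domain libraries and matching RNA elements. The interaction score is the log change in variant frequency from input to selection, computed in log2 with a pseudocount of 1 for absent variants.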

PUM1 PUF domain R1-KLS = PUM1 PUF domain R1-KLS (Homo sapiens, UniProt Q14671 828-1176, S863K;R864L;Q867S)
Summary of the method: as §1

PUM1 PUF domain R6-CYT = target: T1, PUM1 PUF domain R6-CYT (Homo sapiens, UniProt Q14671 828-1176, N1043C;Q1047T)
T1 sequence: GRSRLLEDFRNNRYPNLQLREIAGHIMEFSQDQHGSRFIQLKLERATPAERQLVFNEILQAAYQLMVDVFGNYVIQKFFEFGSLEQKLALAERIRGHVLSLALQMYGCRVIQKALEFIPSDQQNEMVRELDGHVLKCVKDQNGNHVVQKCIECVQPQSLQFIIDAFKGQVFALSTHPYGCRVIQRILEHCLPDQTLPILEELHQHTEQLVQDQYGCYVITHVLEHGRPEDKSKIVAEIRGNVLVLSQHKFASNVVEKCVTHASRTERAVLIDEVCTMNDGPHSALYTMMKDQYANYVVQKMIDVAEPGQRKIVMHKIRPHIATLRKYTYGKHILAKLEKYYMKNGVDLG
Summary of the method: as §1

PUM1 PUF domain R5-GRI = PUM1 PUF domain R5-GRI (Homo sapiens, UniProt Q14671 828-1176, C1007G;Q1011I)
Summary of the method: as §1

PUM1 PUF domain R5-GVR = PUM1 PUF domain R5-GVR (Homo sapiens, UniProt Q14671 828-1176, C1007G;R1008V;Q1011R)
Summary of the method: as §1

PUM1 PUF domain R5-KLH = PUM1 PUF domain R5-KLH (Homo sapiens, UniProt Q14671 828-1176, C1007K;R1008L;Q1011H)
Summary of the method: as §1

PUM1 PUF domain R5-KFV = PUM1 PUF domain R5-KFV (Homo sapiens, UniProt Q14671 828-1176, C1007K;R1008F;Q1011V)
Summary of the method: as §1

PUM1 PUF domain R2-NWW = PUM1 PUF domain R2-NWW (Homo sapiens, UniProt Q14671 828-1176, Y900W;Q903W)
Summary of the method: as §1

PUM1 PUF domain R3-CRR = PUM1 PUF domain R3-CRR (Homo sapiens, UniProt Q14671 828-1176, Q939R)
Summary of the method: as §1

PUM1 PUF domain R5-ERK = PUM1 PUF domain R5-ERK (Homo sapiens, UniProt Q14671 828-1176, C1007E;Q1011K)
Summary of the method: as §1

PUM1 PUF domain R3-GPF = PUM1 PUF domain R3-GPF (Homo sapiens, UniProt Q14671 828-1176, C935G;R936P;Q939F)
Summary of the method: as §1

PUM1 PUF domain R6-QRQ = target: T2, PUM1 PUF domain R6-QRQ (Homo sapiens, UniProt Q14671 828-1176, N1043Q;Y1044R)
T2 sequence: T1 sequence with C216Q, Y217R, T220Q
Summary of the method: as §1

PUM1 PUF domain R3-DFL = PUM1 PUF domain R3-DFL (Homo sapiens, UniProt Q14671 828-1176, C935D;R936F;Q939L)
Summary of the method: as §1

PUM1 PUF domain R3-WWR = PUM1 PUF domain R3-WWR (Homo sapiens, UniProt Q14671 828-1176, C935W;R936W;Q939R)
Summary of the method: as §1

PUM1 PUF domain R3-LHG = PUM1 PUF domain R3-LHG (Homo sapiens, UniProt Q14671 828-1176, C935L;R936H;Q939G)
Summary of the method: as §1

PUM1 PUF domain R2-PWE = PUM1 PUF domain R2-PWE (Homo sapiens, UniProt Q14671 828-1176, N899P;Y900W;Q903E)
Summary of the method: as §1

PUM1 PUF domain R3-SEE = PUM1 PUF domain R3-SEE (Homo sapiens, UniProt Q14671 828-1176, C935S;R936E;Q939E)
Summary of the method: as §1

PUM1 PUF domain R4-DHR = PUM1 PUF domain R4-DHR (Homo sapiens, UniProt Q14671 828-1176, N971D;Q975R)
Summary of the method: as §1

PUM1 PUF domain R7-TSS = PUM1 PUF domain R7-TSS (Homo sapiens, UniProt Q14671 828-1176, S1079T;N1080S;E1083S)
Summary of the method: as §1

PUM1 PUF domain R4-PFQ = PUM1 PUF domain R4-PFQ (Homo sapiens, UniProt Q14671 828-1176, N971P;H972F)
Summary of the method: as §1

GGCUAGAACUAGUGGAUCCCCCGGCGCCCGGCGGCUCGAGCCCGGGUAAGUGUAAAUCGUCUGCAUGCCGCCGGGCGCCAUGCCUGCAGGUCGACUCUAGAAAACAUG
binding signal (PUM1 PUF domain R1-GRK): 5.64 log2 enrichment (interaction score) | binding signal (PUM1 PUF domain R1-KLS): 3.97 log2 enrichment (interaction score)

GGCUAGAACUAGUGGAUCCCCCGGCGCCCGGCGGCUCGAGCCCGGGUAAGUGAAAAUAGUCUGCAUGCCGCCGGGCGCCAUGCCUGCAGGUCGACUCUAGAAAACAUG
binding signal (PUM1 PUF domain R6-CYT): 3.1 log2 enrichment (interaction score)

GGCUAGAACUAGUGGAUCCCCCGGCGCCCGGCGGCUCGAGCCCGGGUAAGUGUCAAUAGUCUGCAUGCCGCCGGGCGCCAUGCCUGCAGGUCGACUCUAGAAAACAUG
binding signal (PUM1 PUF domain R5-GRI): 1.2 log2 enrichment (interaction score) | binding signal (PUM1 PUF domain R5-GVR): 5.93 log2 enrichment (interaction score) | binding signal (PUM1 PUF domain R5-KLH): 2.85 log2 enrichment (interaction score) | binding signal (PUM1 PUF domain R5-KFV): 5.97 log2 enrichment (interaction score)

GGCUAGAACUAGUGGAUCCCCCGGCGCCCGGCGGCUCGAGCCCGGGUAAGUGUAAAUAGUCUGCAUGCCGCCGGGCGCCAUGCCUGCAGGUCGACUCUAGAAAACAUG
binding signal (PUM1 PUF domain R2-NWW): 3.94 log2 enrichment (interaction score) | binding signal (PUM1 PUF domain R3-CRR): 2.78 log2 enrichment (interaction score) | binding signal (PUM1 PUF domain R5-ERK): 4.01 log2 enrichment (interaction score) | binding signal (PUM1 PUF domain R3-GPF): 5.65 log2 enrichment (interaction score) | binding signal (PUM1 PUF domain R6-QRQ): 2.52 log2 enrichment (interaction score) | binding signal (PUM1 PUF domain R5-GRI): 3.04 log2 enrichment (interaction score) | binding signal (PUM1 PUF domain R3-DFL): 2.6 log2 enrichment (interaction score) | binding signal (PUM1 PUF domain R3-WWR): 0.59 log2 enrichment (interaction score) | binding signal (PUM1 PUF domain R5-KFV): 3.95 log2 enrichment (interaction score)

GGCUAGAACUAGUGGAUCCCCCGGCGCCCGGCGGCUCGAGCCCGGGUAAGUGUAAUUAGUCUGCAUGCCGCCGGGCGCCAUGCCUGCAGGUCGACUCUAGAAAACAUG
binding signal (PUM1 PUF domain R3-CRR): 2.3 log2 enrichment (interaction score) | binding signal (PUM1 PUF domain R3-LHG): 4.7 log2 enrichment (interaction score) | binding signal (PUM1 PUF domain R3-WWR): 3.35 log2 enrichment (interaction score)

GGCUAGAACUAGUGGAUCCCCCGGCGCCCGGCGGCUCGAGCCCGGGUAAGUGUGAAUAGUCUGCAUGCCGCCGGGCGCCAUGCCUGCAGGUCGACUCUAGAAAACAUG
binding signal (PUM1 PUF domain R5-GRI): 3.52 log2 enrichment (interaction score)

GGCUAGAACUAGUGGAUCCCCCGGCGCCCGGCGGCUCGAGCCCGGGUAAGUGUAAAUUGUCUGCAUGCCGCCGGGCGCCAUGCCUGCAGGUCGACUCUAGAAAACAUG
binding signal (PUM1 PUF domain R1-GRK): 3.96 log2 enrichment (interaction score)

GGCUAGAACUAGUGGAUCCCCCGGCGCCCGGCGGCUCGAGCCCGGGUAAGUGUAAAAAGUCUGCAUGCCGCCGGGCGCCAUGCCUGCAGGUCGACUCUAGAAAACAUG
binding signal (PUM1 PUF domain R2-PWE): 2.14 log2 enrichment (interaction score)

GGCUAGAACUAGUGGAUCCCCCGGCGCCCGGCGGCUCGAGCCCGGGUAAGUGUAAGUAGUCUGCAUGCCGCCGGGCGCCAUGCCUGCAGGUCGACUCUAGAAAACAUG
binding signal (PUM1 PUF domain R3-CRR): 1.17 log2 enrichment (interaction score) | binding signal (PUM1 PUF domain R3-LHG): 6.02 log2 enrichment (interaction score) | binding signal (PUM1 PUF domain R3-WWR): 5.22 log2 enrichment (interaction score) | binding signal (PUM1 PUF domain R3-SEE): 2.43 log2 enrichment (interaction score)

GGCUAGAACUAGUGGAUCCCCCGGCGCCCGGCGGCUCGAGCCCGGGUAAGUGUACAUAGUCUGCAUGCCGCCGGGCGCCAUGCCUGCAGGUCGACUCUAGAAAACAUG
binding signal (PUM1 PUF domain R4-DHR): 6.79 log2 enrichment (interaction score)

GGCUAGAACUAGUGGAUCCCCCGGCGCCCGGCGGCUCGAGCCCGGGUAAGUGUUAAUAGUCUGCAUGCCGCCGGGCGCCAUGCCUGCAGGUCGACUCUAGAAAACAUG
binding signal (PUM1 PUF domain R5-GRI): 3.43 log2 enrichment (interaction score) | binding signal (PUM1 PUF domain R5-GVR): 1.75 log2 enrichment (interaction score) | binding signal (PUM1 PUF domain R5-KFV): 6.19 log2 enrichment (interaction score)

GGCUAGAACUAGUGGAUCCCCCGGCGCCCGGCGGCUCGAGCCCGGGUAAGUUUAAAUAGUCUGCAUGCCGCCGGGCGCCAUGCCUGCAGGUCGACUCUAGAAAACAUG
binding signal (PUM1 PUF domain R7-TSS): 2.55 log2 enrichment (interaction score)

GGCUAGAACUAGUGGAUCCCCCGGCGCCCGGCGGCUCGAGCCCGGGUAAGUGUAAAGAGUCUGCAUGCCGCCGGGCGCCAUGCCUGCAGGUCGACUCUAGAAAACAUG
binding signal (PUM1 PUF domain R2-PWE): 4.9 log2 enrichment (interaction score)

GGCUAGAACUAGUGGAUCCCCCGGCGCCCGGCGGCUCGAGCCCGGGUAAGUGUAUAUAGUCUGCAUGCCGCCGGGCGCCAUGCCUGCAGGUCGACUCUAGAAAACAUG
binding signal (PUM1 PUF domain R4-DHR): 4.76 log2 enrichment (interaction score) | binding signal (PUM1 PUF domain R4-PFQ): 5.54 log2 enrichment (interaction score)
